Screens as filed in PubChem BioAssay.
CHX counter – Cycloheximide Counterscreen for Small Molecule Inhibitors of Shiga Toxin; max response, %; cell reporter, cycloheximide protein synthesis inhibition counterscreen; actives 12% (n = 300,000); in the data active = max response mostly above about 13%, no sharp cut-off; inactive = mostly below about 14%; note: read at 38.3 µM for the half of the compounds with a filed dose
Shiga inhibitor – A qHTS for Small Molecule Inhibitors of Shiga Toxin; inhibition, % at 38.7 µM; AID 2315, 2010; actives 9.2% (n = 290,000); Vero cells, Shiga toxin protein synthesis inhibition reporter; in the data active = inhibition mostly above about 28%, no sharp cut-off; inactive = mostly below about 43%
Marburg entry inh – qHTS for inhibitors of binding or entry into cells for Marburg Virus. Marburg virus pseudotyped entry inhibition, cell reporter. Potency, µM (doses to about 37.8 µM), most hits filed as inhibitors. actives 1.8% (n = 300,000); calls by dose curve; tested in HEK293 cells
Lassa entry inh – qHTS for Inhibitors of binding or entry into cells for Lassa Virus | Potency, µM (series often up to 37.9 µM), usual class: inhibitors | actives 1.2% (n = 300,000) | Lassa virus pseudotype entry inhibition, cell reporter | AID 540256, 2011; calls by dose curve; tested in HEK293 cells; note: nearly all actives have a fitted effect of over 50% in size
A number is an active result; - = inactive; ? = inconclusive; . = no result shown; ! = not confirmed by another sample. Hits are enriched below; roughly 12% of the tested compounds scored in any of these assays.

SMILES	CHX counter	Shiga inhibitor	Marburg entry inh	Lassa entry inh
O=C(CCSCc1ccccc1F)NCc1ccc(F)cc1	-	-	-	-
COc1ccc(C(=O)NCc2ccc3c(c2)CCO3)cc1	-	-	.	.
COc1ccc(OCCCC(=O)Nc2ncn[nH]2)cc1	-	-	-	?
Cn1c(-c2ccc3c(c2)OCO3)cnc1NCc1cccc(O)c1	25.4	43.8	?	-
CN1C(=O)C(Cl)(Cl)C(=O)c2ccccc21	17.8	-	?	-
Nc1c2nc(-c3ccccc3Cl)[nH]c(=O)c2nc(=O)n1-c1ccccc1	22.5	58.1	.	.
CC(C)CN(C(=O)COC(=O)COc1ccc2c(c1)CCC2)c1c(N)n(Cc2ccccc2)c(=O)[nH]c1=O	.	.	-	-
CCCc1cc(C(=O)Nc2cc(C)ccc2O)no1	18	49	?	?
COCCOC(=O)c1c(C)oc2ccc(O)c(CN3CCC(C)CC3)c12 (tested in a mixture with another compound)	.	.	?	-
CCC(COC)NC(=O)CCc1nnc(Cc2cccc(C(F)(F)F)c2)o1 (stereo not drawn)	46.0	60.1	?	-
O=C1N=C(N2CCN(c3cccc4ccccc34)CC2)S/C1=C/c1cccs1	-	-	?	-
Cc1cccc(N2C(=O)CSC2c2cccnc2)c1 (stereo not drawn)	-	-	-	-
O=C(Nc1ccccc1)c1ccc(-c2ccccc2)s1	39	100	?	.
O=C(Nc1nonc1-c1ccc(F)cc1)c1ccco1	-	-	.	.
CC(C)/C=C1\CC/C(=C\c2cccnc2)C1=O	78.3	124.2	.	.
NCCCNCCCCNCCCN	.	.	?	-
CCN(C(=O)/C=C/c1ccc2c(c1)OCO2)c1ccccc1	21.2	42.8	-	-
O=C(Nc1ccccc1C(=O)NCCCN1CCOCC1)c1ccc(F)cc1	-	-	.	.
CC1=CN2C(=N)/C(=C/c3ccco3)C(=O)N=C2S1	47	72	?	?
O=c1oc2ccccc2c2c1C1O[C@](c3ccsc3)(Cc3ccccc31)O2	-	-	.	.
CCc1ccc(S(=O)(=O)Nc2c(C)n(C)n(-c3ccccc3)c2=O)cc1	-	-	-	-
CCc1nnc(NC(=O)c2cccc(NC(=O)C(C)C)c2)s1	45.0	-	-	-
CC(C)(C)c1ccc(-c2nc(NCc3cccnc3)c3ccccc3n2)cc1	51	76	?	?
O=C(COc1ccc2c(-c3ccccc3)cc(=O)oc2c1)Nc1cccnc1	-	-	.	.
COCC(=O)Nc1c(C(=O)Nc2ccc3c(c2)OCCO3)oc2ccccc12	35.6	93.4	11.2µM	?
SMILES	CHX counter	Shiga inhibitor	Marburg entry inh	Lassa entry inh
CSc1nnc(-c2cccs2)n1C	-	-	?	-
COc1ccc(/C(O)=C2/C(=O)C(=O)N(CCCN(C)C)C2c2ccc(C)o2)cc1Cl (stereo not drawn)	-	-	.	.
N=c1oc2ccccc2cc1C(=O)NC1CCCCCC1	56.5	123.0	.	.
CCOc1ccccc1NC(=O)/C(C#N)=C/c1c(C)nn(-c2ccc(F)cc2)c1Cl	47	85	-	-
CCOc1ccc(OCc2cccc(C(=O)N3CCOCC3)c2)cc1	101	127	-	.
CC1CCCN(Cc2ccc(OCc3ccccc3)cc2)C1 (stereo not drawn)	21.7	-	?	-
CCOC(=O)N1CCN(C(=O)c2ccc3nc(N4CCCCC4)sc3c2)CC1	14	-	-	-
COc1ccccc1C=NNC(=O)NN=Cc1ccccc1OC	.	.	-	-
S=C(NCc1ccco1)Nc1ccc(Br)cn1	11	-	.	.
N#C/C(=C\c1cn(Cc2ccc(F)cc2)c2ccccc12)C(=O)NCc1ccco1	-	-	-	-
CN(C)CCn1c(NCc2ccc3c(c2)OCO3)nc2ccccc21	-	-	.	.
Cc1nn(CC(=O)c2cccc(Cl)c2)c(C)c1[N+](=O)[O-]	24.2	-	-	-
Cc1ccc(C)c(NC(=S)NNC(=O)c2ccco2)c1	-	-	-	-
COc1ccc(C2Nc3ccccc3C(=O)N2c2ccc(C)cc2)cc1COc1ccccn1 (stereo not drawn)	37	-	?	?
CC(=O)OCC(=O)C1(O)CCC2C3CCC4=CC(=O)CCC4(C)C3(F)C(O)CC21C (stereo not drawn)	.	.	?	-
CNC(=S)NC1CC2CCCC(C1)N2Cc1ccc(C)cc1 (stereo not drawn)	-	-	4.6µM	-
Cc1cccc(NC(=S)NNC(=O)c2ccccc2Br)c1	20.5	78.1	-	?
NC(=O)c1c(-c2ccccc2)oc2ccc(O)cc12	-	-	-	-
COCCOC(=O)C1=C(C)NC(SCC(=O)NC(C)(C)C)=C(C#N)C1c1ccco1 (stereo not drawn)	-	-	-	-
O=C(CN1CCN(Cc2cccc(F)c2)CC1)Nc1ccccc1F	-	-	.	.
Cc1ccc(NC(=O)COC(=O)C2=COCCO2)c([N+](=O)[O-])c1	26.1	-	-	-
Cc1nn(-c2ccccc2)c(C)c1Cc1ccc(O)cc1	26.5	76.6	.	.
N#Cc1ccc(C(=O)NC2=NCCS2)cc1	34.5	103.5	.	.
COc1ccccc1C(=O)OCc1ccc2sc(C)nc2c1	28	78	-	-
CCOc1cccc(/C=N/NC(=O)c2cccnc2)c1O	21	-	.	.
SMILES	CHX counter	Shiga inhibitor	Marburg entry inh	Lassa entry inh
COCCNC(=O)c1ccc2nc(Cc3ccccc3)oc2c1	.	.	.	-
COc1cc(C(C)=O)ccc1OCC(=O)N1CCc2ccccc2C1	-	-	-	-
NC(=O)CNC(=O)C1CCN(S(=O)(=O)c2ccc(-n3cnnn3)cc2)CC1	-	-	-	.
O=C(c1ccc2c(c1)OCO2)C1CCCN(C(=O)c2cnn(Cc3ccccc3)c2)C1 (stereo not drawn)	21.2	37.7	.	.
O=C(Cc1ccccc1)Nc1nc(-c2cccs2)cs1	43	105	?	?
CCC(c1nnnn1C1CCCC1)N(Cc1cccs1)Cc1cc2cc(C)ccc2[nH]c1=O (stereo not drawn)	-	-	?	?
O=C(NCc1cccc(Cl)c1)c1ccc2c(c1)OCCO2	21	.	-	-
COc1ccc(NC(=O)Nc2cccc(F)c2)c(OC)c1	16.6	-	-	-
CCc1ccc(-c2ccc(C(=O)C(F)(F)F)[nH]2)cc1	64	126	?	?
COc1ccc(C(=O)CC(Nc2ccc([N+](=O)[O-])cc2)c2ccc(Cl)cc2)cc1 (stereo not drawn)	10	-	?	?
CCOc1ccc(-c2nnn(CC(=O)c3ccc4c(c3)OCCO4)n2)cc1	-	-	-	-
CSc1nc(N)nc(SCC(=O)OC(C)C)c1C#N	-	-	-	-
Cc1cc(S(=O)(=O)Nc2nc(CN3CCOCC3)nc3sc4c(c23)CCC4)cc(C)c1C	.	.	-	-
COc1ccc(S(=O)(=O)N2CCC(C(=O)NCC3CC3)CC2)cc1	-	-	-	?
Clc1ccc(-c2nc(-c3cnccn3)no2)cc1	30	59	-	-
O=C(NNC(=O)c1ccc(Cl)cc1Cl)c1cnccn1	-	-	.	.
Cc1ccc(-c2nnc(-c3cc(C)on3)o2)cc1	38.9	59.0	.	.
CC(=O)c1cc(C(=O)Nc2cccc(C)c2)c2ccccn12	.	.	.	-
OC1(c2cccs2)CN(c2ccccc2)C2=[N+]1CCCC2 (stereo not drawn)	-	-	-	-
CNS(=O)(=O)c1cccc(C(=O)OCC(=O)NCc2ccccc2)c1	-	-	-	-
CSC1=N/C(=C/c2cccnc2)C(=O)N1Cc1ccc(Cl)cc1	44	-	.	.
O=C(COC(=O)C(Cc1ccccc1)NC(=O)c1ccccc1)c1ccccc1 (stereo not drawn)	24	37	-	-
CNC(=O)Cn1nc(-c2ccc(C)c(S(=O)(=O)N(C)C)c2)c2ccccc2c1=O	-	-	-	-
COc1ccc2cc(-c3csc(-c4cccnc4)n3)ccc2c1	26	-	?	-
COC(=O)C1=CN(Cc2cccs2)C=C(C(=O)OC)C1c1cccc(O)c1	-	-	-	7.1µM
